Measured values reported in PubChem BioAssay AID1942 (Johns Hopkins Ion Channel Center, 2009).
Hit rate of the full screen: of about 2,400 compounds, about 580 (24%) were called active. These entries were drawn from the full list. Values without a mark were called inactive.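 The calls were made as follows: active = activity change at or above the mean plus 3 SD of buffer wells without dofetilide, per plate; inactive = the rest.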

These compounds were tested against Potassium voltage-gated channel subfamily KQT member 2 (Rattus norvegicus) (UniProt O88943) (assay: KCNQ2 potentiation in CHO cells – cell-based, FluxOR thallium flux, counter-screen for hERG block protector project, confirmation (AID 1942;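 also: normalized value minus buffer-control mean plus three SD of buffer wells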)). Conditions: FluxOR thallium flux fluorescence, at 10 µM, hits give high values.
Sequence of Potassium voltage-gated channel subfamily KQT member 2 (Rattus norvegicus) (O88943 whole entry, looked up): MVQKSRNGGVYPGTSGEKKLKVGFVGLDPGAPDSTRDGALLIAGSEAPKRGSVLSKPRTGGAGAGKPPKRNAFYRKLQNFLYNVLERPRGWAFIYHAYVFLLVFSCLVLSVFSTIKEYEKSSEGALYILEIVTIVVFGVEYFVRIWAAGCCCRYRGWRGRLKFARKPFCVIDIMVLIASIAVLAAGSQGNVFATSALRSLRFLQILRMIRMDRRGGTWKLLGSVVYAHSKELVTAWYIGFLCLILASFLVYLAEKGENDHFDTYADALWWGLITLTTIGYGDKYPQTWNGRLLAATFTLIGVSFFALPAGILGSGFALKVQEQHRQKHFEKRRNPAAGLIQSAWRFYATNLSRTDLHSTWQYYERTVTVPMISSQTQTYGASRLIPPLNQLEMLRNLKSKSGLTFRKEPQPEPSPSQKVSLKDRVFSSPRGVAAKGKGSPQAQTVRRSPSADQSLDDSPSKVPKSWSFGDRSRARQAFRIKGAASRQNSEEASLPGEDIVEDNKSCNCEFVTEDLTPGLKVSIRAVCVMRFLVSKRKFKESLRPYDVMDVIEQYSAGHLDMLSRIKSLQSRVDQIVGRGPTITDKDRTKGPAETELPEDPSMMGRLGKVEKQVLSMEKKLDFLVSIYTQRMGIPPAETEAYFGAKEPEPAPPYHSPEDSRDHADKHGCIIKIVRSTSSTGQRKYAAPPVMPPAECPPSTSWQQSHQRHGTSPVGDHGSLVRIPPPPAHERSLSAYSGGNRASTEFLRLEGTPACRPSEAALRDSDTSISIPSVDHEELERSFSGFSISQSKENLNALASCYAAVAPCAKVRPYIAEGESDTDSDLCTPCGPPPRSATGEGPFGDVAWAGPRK

First: O=C(COc1ccc(Cl)cc1)NNC(=O)C(=O)NC1CCCCC1
Second: COc1ccc(C(=O)NNC(=O)C(=O)NC2CCCCC2)cc1
The activity change, less the hit threshold of the first is lower: -11.2% for the first, -1.7% for the second.

First: COc1cc(NC(=O)c2ccccc2OCc2ccccc2)cc(OC)c1OC
Second: CCOC(=O)C1=C(c2ccccc2)NC(=O)NC1c1ccc(OC)c(OC)c1 (stereo not drawn)
The activity change, less the hit threshold of the first is lower: -26.8% for the first, -25.1% for the second.

Compared with `COc1ccccc1C(=O)NCc1ccc2c(c1)OCO2`, `COc1ccccc1Cn1c(=S)[nH]c2ccc(Br)cc2c1=O` is higher in activity change, less the hit threshold: -21.4% for the first, -7.4% for the second.

Compared with `Cc1ccc(/C=C2/C(=N)N3N=C(CC(=O)N4CCCC4)SC3=NC2=O)cc1`, `CCOC(=O)C1CCN(C(=O)COC(=O)c2nn(C)c(=O)c3ccccc23)CC1` is lower in activity change, less the hit threshold: -19.5% for the first, -21% for the second.

Going from `O=C(OCc1ccc([N+](=O)[O-])cc1)c1cc2ccccc2oc1=O` to `CN1C(=O)/C(=N\OC(=O)c2cccc3ccccc23)c2ccccc21`, the activity change, less the hit threshold rises from -21.1% to -9.4%.

First: COc1cc(C2NC(=O)NC(C)=C2C(=O)OCC2CCCCC2)ccc1O (stereo not drawn)
Second: CCOC(=O)c1c(O)c2ccccc2n(C)c1=O
The activity change, less the hit threshold of the first is higher: -7.2% for the first, -10.3% for the second.

Going from `C/C(=N\NC(=O)COc1ccc(C)cc1C(C)C)c1ccc(-n2ccnc2)cc1` to `O=C(CCN1C(=O)/C(=C\C=C\c2ccccc2)SC1=S)Nc1ccc(C(=O)O)cc1`, the activity change, less the hit threshold rises from -22.3% to -12.3%.

Going from `Cc1nn(-c2ccc(Cl)cc2)c2sc(C(=O)c3c(N)n(C)c(=O)n(C)c3=O)cc12` to `CCC(C)Sc1nc2c([nH]c3ccccc32)c(=O)n1C` (stereo not drawn), the activity change, less the hit threshold falls from -14.1% to -19.6%.

Going from `Cc1nc2ccc(C(=O)O)cc2[nH]1` to `O=c1[nH]c2ccccc2nc1C(F)(F)C(F)F`, the activity change, less the hit threshold falls from -10.4% to -16.2%.

First: COCCCN1C(=O)C(=O)/C(=C(/O)c2ccc(S(=O)(=O)N3CCOCC3)cc2)C1c1ccc(F)cc1 (stereo not drawn)
Second: CNc1nc(N)nc(OC(C(F)(F)F)C(F)(F)F)n1
The activity change, less the hit threshold of the first is higher: -9.9% for the first, -11% for the second.

In the case of `COc1ccccc1C(=O)NNC(=O)C(=O)NC1CCCCC1`, the activity change, less the hit threshold is reported as 49.7% (active).
For `COc1ccccc1C(=O)NNC(=O)C(=O)NCc1ccccc1`, the activity change, less the hit threshold was 18.8% (active).
In the case of `CC(C)CSC1=NSC2=NC(=O)/C(=C\c3ccccc3)C(=N)N12`, the activity change, less the hit threshold is reported as 1.1% (active).
For `CCOC(=O)C1=C(c2ccccc2)NC(=O)NC1c1ccc(O)c(Cl)c1` (stereo not drawn), the activity change, less the hit threshold was 0.1% (active).
For `C=CCn1c(=S)[nH]c2ccc(Br)cc2c1=O`, the activity change, less the hit threshold was 12.4% (active).
For `CCSc1nc2c(sc3ccccc32)c(=O)n1C(C)C`, the activity change, less the hit threshold was 30.9% (active).
`Oc1ccc(/C=N/Nc2nccnc2Cl)c(O)c1` was tested, and the activity change, less the hit threshold was 6.2% (active).
`CCOC(=O)c1n[nH]n2c1nc(=S)c1ccccc12` was tested, and the activity change, less the hit threshold was 49.6% (active).
